Reference: PubChem BioAssay (NCI)
This is part of a sample that, as a whole, favours compounds with a hit. Of some 83,000 tested, about 20% had one in any assay.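 48-hour exposure, single concentration, 96-well plates; percent growth endpoint where 0 means no net growth. Active: below 10.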 A number with no mark means an inactive call. Calls of active or inactive are those of the source.

Legend:
Assay in all cases: NCI-60 one-dose screen, 48 h (100 = growth as untreated, 0 = no growth, -100 = all killed)
Settings in all cases: 10 µM unless noted
HCT-15 colon = system: HCT-15 colon
HT29 colon = system: HT29 colon
SNB-75 CNS = system: SNB-75 CNS
SNB-19 CNS = system: SNB-19 CNS
U251 CNS = system: U251 CNS
PC-3 prostate = system: PC-3 prostate
SK-MEL-5 melanoma = system: SK-MEL-5 melanoma
UACC-62 melanoma = system: UACC-62 melanoma
LOX IMVI melanoma = system: LOX IMVI melanoma
SK-MEL-28 melanoma = system: SK-MEL-28 melanoma
SK-MEL-2 melanoma = system: SK-MEL-2 melanoma
EKVX NSCLC = system: EKVX NSCLC
SN12C renal = system: SN12C renal
UO-31 renal = system: UO-31 renal
TK-10 renal = system: TK-10 renal
CAKI-1 renal = system: CAKI-1 renal
A498 renal = system: A498 renal
CCRF-CEM leukemia = system: CCRF-CEM leukemia
MOLT-4 leukemia = system: MOLT-4 leukemia
ACHN renal = system: ACHN renal

Row | Structure (SMILES) | growth (HCT-15 colon) | growth (HT29 colon) | growth (SNB-75 CNS) | growth (SNB-19 CNS) | growth (U251 CNS) | growth (PC-3 prostate) | growth (SK-MEL-5 melanoma) | growth (UACC-62 melanoma) | growth (LOX IMVI melanoma) | growth (SK-MEL-28 melanoma) | growth (SK-MEL-2 melanoma) | growth (EKVX NSCLC) | growth (SN12C renal) | growth (UO-31 renal) | growth (TK-10 renal) | growth (CAKI-1 renal) | growth (A498 renal) | growth (CCRF-CEM leukemia) | growth (MOLT-4 leukemia) | growth (ACHN renal) [%]
1 | CC(=O)c1c(Nc2cccc(F)c2)[nH]c2c(Cl)cc(Cl)c(Cl)c2c1=O | 8.24% (active) | 4.86% (active) | -9.54% (active) | 16.6% | 3.22% (active) | 10.3% | -68.7% (active) | -18.7% (active) | 9.99% (active) | 5.27% (active) | -37.5% (active) | 10.8% | -0.0775% (active) | 6.24% (active) | 12.5% | -5.89% (active) | -41.6% (active) | 8.65% (active) | 4.94% (active) | –
2 | O=C(C[C@]1(O)C(=O)Nc2ccc(Br)cc21)c1ccco1 | 105% | 101% | 96.1% | 95.6% | 100% | 92.6% | 93.3% | 90.7% | 89.9% | 117% | 94.5% | 107% | 90% | 75.4% | 125% | 93.4% | 103% | – | 102% | 109
3 | c1ccc(-c2c(-c3ccccc3)[n+](Cc3ccc4ccccc4c3)cn2Cc2ccc3ccccc3c2)cc1 | -93.3% (active) | -89.9% (active) | -67.6% (active) | -66.4% (active) | -90% (active) | -91.8% (active) | -100% (active) | -73.2% (active) | -99.5% (active) | -91.5% (active) | -79.4% (active) | -46.7% (active) | -76% (active) | -22.4% (active) | -81.2% (active) | -9.42% (active) | -95.4% (active) | -66% (active) | -67.7% (active) | –
4 | O=c1oc2c(cc1-c1ccccc1)c(=O)[nH]c1ccccc12 | 98.2% | 96.6% | 92.7% | 97.4% | 93.4% | 96.3% | 99.4% | 95.5% | 95.8% | 99.7% | 107% | 91.4% | 96.6% | 96.6% | 99.4% | 97.5% | 96.9% | 101% | 99.7% | –
5 | CNC(=O)NCC1OC(n2cnc3c(NC(=O)Nc4ccccc4)ncnc32)C2OC(=O)CC12 (centres undefined) | 92.2% | 110% | 96.7% | 103% | 96.2% | 99.8% | 110% | 99.2% | 62.7% | 107% | 70% | 102% | 113% | 64.2% | 99.3% | 100% | 93.7% | 94.1% | 69.7% | –
6 | CCOC(=O)NCCCC(=O)NCCc1ccccc1 | 118% | 110% | 109% | 108% | 99.6% | 99.5% | 99.8% | 107% | 94.2% | 114% | 110% | 112% | 106% | 90.3% | 104% | 99.5% | 106% | 108% | 101% | –
7 | CC(C)c1ccc2c(c1)CC[C@H]1[C@](C)(C(=O)OCC#CCN3CCCC3)CCC[C@]21C | 42.7% | 36.8% | 88.6% | 86.8% | 69.2% | 61.9% | 64.7% | 55.4% | 91.1% | 76% | 103% | 74.8% | 71.5% | 60.7% | 98.6% | 94.5% | 105% | – | 72.7% | 86.2
8 | COc1ccccc1S(=O)(=O)Nc1ccc2c3c(cc(CCC(=O)NCCCCNc4cccc5c4C(=O)N(C4CCC(=O)NC4=O)C5=O)cc13)C(=O)N2C (centres undefined) | 68.4% | 48.4% | -26.1% (active) | 7.56% (active) | 61.4% | 3.96% (active) | -33% (active) | 43.9% | 21.4% | 13.3% | 11% | 71% | 7.95% (active) | 55.2% | 58% | 37.5% | 15.6% | – | 0.837% (active) | 92.4
9 | Nc1nc(C(=O)N/N=C/c2ccc(F)cc2)nn1-c1ccc(S(N)(=O)=O)cc1 | 108% | 98.5% | 83.1% | 95.2% | 98.4% | 107% | 107% | 94.4% | 94.1% | 107% | 104% | 101% | 93.8% | 81.4% | 99.4% | 90.4% | 100% | 112% | 111% | –
10 | COc1ccc2cc(-c3nc4ccc(C)cn4c3NCc3ccco3)c(=O)[nH]c2c1 | 75.8% | 79.9% | 56% | 34.6% | 75.1% | 46.1% | 56.9% | 46% | 75.8% | 81.8% | 105% | 55.9% | 76.1% | 47.8% | 71% | 50.8% | 43.8% | 62.3% | 52.7% | –
11 | CC(C)(C)OC(=O)CN1CCc2c(sc3ncnc(N4CCN(c5ccc(F)cc5)CC4)c23)C1 | 96.6% | 98.7% | 82.6% | 88% | 85.5% | 69.2% | 92% | 68.4% | 96.7% | 92.5% | 92.1% | 95.5% | 91.6% | 51.7% | 100% | 80.6% | 68.7% | 59.2% | 53.4% | –
12 | CC(C)(Sc1cc(C(C)(C)C)c(O)c(C(C)(C)C)c1)Sc1cc(C(C)(C)C)c(OC(=O)CCC(=O)O)c(C(C)(C)C)c1 | 22% | 24.2% | 94.2% | 47.4% | 34.4% | 35.5% | 50.1% | 6.79% (active) | 56.1% | 54.1% | 23.4% | 44.1% | 34.2% | 33.2% | 60.5% | 54.5% | 63.6% | 35.8% | 73.3% | –
13 | O=C1CCC(C(=O)N/N=C/c2cc(F)ccc2F)N1 (centres undefined) | 98.6% | 106% | 80.7% | 98.9% | 98% | 95.8% | 100% | 98.1% | 95.1% | 108% | 97.8% | 100% | 96.6% | 92.4% | 104% | 98% | 106% | – | 101% | 100
14 | Clc1ccc(Nc2nnc(CNc3ccccc3)c3ccccc23)cc1 | 13.4% | 0.551% (active) | 19.6% | 25.9% | 9.66% (active) | 7.15% (active) | -69.1% (active) | 8.47% (active) | 12.1% | 14.9% | 8.63% (active) | 16.9% | 28.9% | 1.91% (active) | -0.692% (active) | 28.2% | 24.7% | 12.4% | -9.21% (active) | –
15 | COc1ccc(-c2cc(C(=O)N3N=C(c4ccc(N)cc4)CC3c3ccc(Cl)cc3)c3cc(OC)ccc3n2)cc1 (centres undefined) | 22.4% | 45.1% | 87.3% | 92.6% | 74.9% | 22.9% | 88% | 49% | 39% | 48% | 88.5% | 88.1% | 84.5% | 57% | 101% | 90.5% | 87.8% | 23.1% | 32.5% | –
16 | COc1ccc(C(=O)C/C(=C\c2ccc(O)c(OC)c2)C(=O)NN)cc1 | 64.2% | 102% | 99.6% | 85% | 84.9% | 67.3% | 75% | 75.8% | 82.2% | 75.6% | 90.8% | 94% | 89% | 67.9% | 111% | 77.9% | 105% | 73.8% | 87.5% | –
